FBPA Giardia inh: inhibitors of Giardia lamblia fructose-1,6-bisphosphate aldolase; A8B2U2; purified Giardia FBPA; Potency, µM (top dose mostly 59.6 µM), for inactives: at the top dose activity, negative = inhibition, hits mostly inhibitors; actives 0.71% (n = 290,000); AID 2451; also: potency is read from the fitted curve at half-maximal effect; nearly all actives have a fitted effect of over 55% in size
Target sequence (A8B2U2 whole entry, looked up): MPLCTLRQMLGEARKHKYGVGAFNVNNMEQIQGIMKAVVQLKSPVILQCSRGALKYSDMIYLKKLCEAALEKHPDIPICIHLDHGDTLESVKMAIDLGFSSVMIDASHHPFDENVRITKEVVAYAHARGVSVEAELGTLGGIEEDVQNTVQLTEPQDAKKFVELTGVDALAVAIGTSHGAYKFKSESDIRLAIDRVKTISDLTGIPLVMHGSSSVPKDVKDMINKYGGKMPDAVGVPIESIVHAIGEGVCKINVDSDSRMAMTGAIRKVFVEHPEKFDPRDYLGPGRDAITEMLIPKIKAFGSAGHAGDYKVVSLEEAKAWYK
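40 nM FBPA preincubated 10 min at RT with compound (up to 57.5 uM final), then substrate plus GAPDH/TPI/NAD/arsenate coupling and diaphorase/resazurin added. Fluorescence read after 20 min at RT, 525/598 nm.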
Pf growth 96h: P. falciparum growth inhibition at 96 hours; P. falciparum luciferase reporter growth, 96 h; Potency, µM (highest dose often 28.7 µM), without a hit: at the top dose activity change, negative = inhibition, usual class: inhibitors; actives 6.9% (n = 320,000); also: potency is read from the fitted curve at half-maximal effect
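Compounds incubated with erythrocytes infected by luciferase-expressing P. falciparum (2% hematocrit, 0.05% parasitemia final) for 96 hours, 37 C in 5% CO2. Growth inhibition scored as decreased luciferase luminescence.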
Pf growth 48h: inhibits P. falciparum growth in the first generation, 48 h. P. falciparum luciferase growth in erythrocytes, 48 h. Potency, µM (titrated, usually from 28.7 µM), without a hit: at the highest dose activity change, negative = inhibition, usual class: inhibitors. actives 5.9% (n = 310,000); also: potency is read from the fitted curve at half-maximal effect
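Here the parasites carry a stable luciferase gene and grow inside erythrocytes in Albumax-based RPMI medium with compound for one erythrocytic cycle. Activity is scored as loss of luminescent signal.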
Sm TGR block: blocks Schistosoma mansoni thioredoxin glutathione reductase; Q962Y6; purified TGR, DTNB reduction, TNB absorbance 405 nm; Potency, µM (titrated, usually from 114 µM), for the others: at the highest dose activity change, negative = inhibition, most hits filed as inhibitors; actives 3% (n = 360,000); AID 485364; also: potency is read from the fitted curve at half-maximal effect; nearly all actives have a fitted effect of over 60% in size
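TGR 20 nM + NADPH 100 uM (dispensed conc.), cpd preinc 15 min RT; start with NADPH (500 uM addition) then DTNB (15 mM addition). Kinetic TNB absorbance, 405 nm filter. Four-parameter Hill fit across titration.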
HCMV inh: human cytomegalovirus inhibition. HFF cells, HCMV-luciferase reporter, 72 h; active compounds read low. actives 4.5% (n = 410,000). activity change, negative = inhibition, % at 57.5 µM; in the data active = activity change below about -60%; inconclusive = no clear call, values can overlap the other calls; inactive = above about -39%
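After 16 h attachment at 37C, HFF cells received test compound and HCMV-luciferase (1 PFU/cell); reporter luminescence read 72 h later, data normalized against buffer-only and known inhibitor Salinomycin.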
* marks the source's active call; other numbers are inactive results; ? = inconclusive; . = not tested or not shown; + = active, no number; [ ] = remark or other dose. Rows were chosen to be rich in hits. Some 14% of all compounds tested hit in one or more screens of this group. Unless noted, calls follow the shape of the dose curve; as a rule, active = well fitted curve in the direction sought with a large enough effect; inconclusive = small, poorly fitted or top-dose-only effect, or another doubt; inactive = no such curve, though single readings can be large; an effect the other way counts as inactive or inconclusive. % is scaled to controls: 0 for no effect and ±100 for the full control effect.

SMILES	FBPA Giardia inh	Pf growth 96h	Pf growth 48h	Sm TGR block	HCMV inh
CCCN(CCc1cccs1)[C@H]1CCc2c(O)cccc2C1	.	1.5µM*	6.7µM*	.	.
O=CNc1cc(-c2cccc(F)c2)cn2c(-c3ccc(F)c(Cl)c3)cnc12	.	.	.	.	48
O=P(Cc1ccccc1O)(c1ccccc1)c1ccccc1	1%	13%	8%	-3%	2
CCOC(=O)c1ccc(NC(=O)C(C)Sc2nc(=O)cc(N)n2CCc2ccccc2)cc1 (centres undefined)	.	.	.	0%	2
Cc1cccc(Cc2c(C)nc3c(-c4ccccc4)c(C)[nH]n3c2=O)c1	.	.	.	-23%	-79*
Cc1cc(C(=O)Nc2ccc(Br)cc2)c2ccccc2n1	5%	20%	45%	-23%	-18
CCC(=O)N1CCc2cc(S(=O)(=O)NCCC(=O)NCc3ccccc3Cl)ccc21	9%	8.3µM*	2%	-10%	-31
COc1ccc(/C=C/C(O)=C2/C(=O)NC3(C)CC2c2ccccc2O3)c(OC)c1OC (centres undefined)	-6%	-15%	?	1%	-65*
CCOc1ccc(C(=O)NCC(=O)OCc2c(F)cccc2Cl)cc1	3%	-6%	-15%	-5%	-67*
CC1CCCCN1C(=O)COC(=O)/C=C/c1ccc2ccccc2n1 (centres undefined)	-2%	?	-5%	4%	-84*
C/C(NCCc1ccc(O)cc1)=C1/CCOC1=O	.	.	.	.	-12
COc1ccc(NC(=O)CN(C)CC(=O)Nc2sc3c(c2C#N)CCC3)cc1	.	9.3µM*	?	-35%	0
COc1ccccc1CCNC(=O)c1cc(COc2cccc(C(F)(F)F)c2)on1	.	?	-2%	8%	+
O=C(CSCc1cnn(-c2ccccc2)c1-n1cccc1)NCc1cccs1	0%	4.7µM*	.	0%	-39
Cn1c(CC(=O)Nc2ccccc2)cc2ccccc21	2%	58%	50%	-2%	43
CN1CCC(N(C)C(=O)c2cc(S(=O)(=O)N(C)c3ccccc3)ccc2Cl)CC1	.	.	.	.	-10
CCC(c1nnnn1CCOC)N(Cc1ccc(C)cc1)Cc1cc2cc(OC)ccc2[nH]c1=O (centres undefined)	?	8%	10µM*	-17%	-34
CCCC(=O)C1=C(O)C(C(=O)OC)C(C)(C)CC1=NCc1ccccc1 (centres undefined)	11%	7.4µM*	?	100µM*	-37
COC(=O)c1cc(C)sc1NC(=O)CCCC(=O)O	2%	9.3µM*	-2%	1%	3
CCCCOP(=O)(c1ccc(N(C)C)cc1)C(O)c1c(Cl)cccc1Cl (centres undefined)	-4%	?	?	12%	-76*
CCOC(=O)CNC(=O)c1cc2c(=O)oc3ccccc3c2s1	.	.	.	9%	2
CCc1ccc(-n2nc(C)c3c(C)cc(=O)n(CC(=O)Nc4ccc(C(C)=O)cc4)c32)cc1	.	.	.	3%	30
O=C(NC1CCCCC1)C(c1ccc2ncccc2c1)N(Cc1ccc2c(c1)OCO2)C(=O)c1cccs1 (centres undefined)	-3%	5.9µM*	?	-8%	?
COc1ccc(OC2C(=O)N(Cc3ccc(F)cc3)C2c2cc(OC)c(OC)c(OC)c2)cc1 (centres undefined)	-7%	25%	3.7µM*	-2%	-9
COc1ccc(CC(=O)Nc2cccc(-c3cn4ccccc4n3)c2)cc1	-3%	45%	39%	-11%	17
SMILES	FBPA Giardia inh	Pf growth 96h	Pf growth 48h	Sm TGR block	HCMV inh
CCOC(=O)c1c(C)[nH]c(C)c1S(=O)(=O)N1CCN(c2cccc(C(F)(F)F)c2)CC1	.	.	.	7%	-101*
Cc1ccc(-c2cc(C(=O)N3CC(C)OC(C)C3)c3ccccc3n2)o1 (centres undefined)	.	1%	-1%	40µM*	13
CC(C)CC(O)(c1ccccc1)C(CN1CCOCC1)c1ccccc1 (centres undefined)	-27%	11%	0%	-10%	?
COC(=O)c1ccccc1S(=O)(=O)N1CCC(C(=O)OCC(=O)c2ccccc2OC)CC1	.	?	10µM*	7%	?
O=S(=O)(Cc1cc(Sc2ccc(Cl)cc2)nc(-c2ccccc2)n1)c1ccccc1	-5%	?	.	-2%	28
CCCOC1CCCN(Cc2nc(-c3cnccn3)no2)C1 (centres undefined)	-4%	10µM*	41%	3%	-9
CCc1ccc(NC(=O)CCS(=O)(=O)c2ccc3c(c2)oc(=O)n3C)cc1	.	.	.	-3%	-6
O=C(NCC(c1ccco1)N1CCN(c2ccccc2F)CC1)OCc1ccccc1 (centres undefined)	1%	?	?	-6%	-15
O=C1c2cc(Br)ccc2O[C@@H](c2ccc3c(c2)OCO3)[C@@H]1O	3%	.	.	.	.
C=CCC(C)(O)/C=C/c1ccccc1 (centres undefined)	-1%	.	.	.	.
CC1(C)NC(=O)N(CC(O)COc2ccccc2C(=O)Nc2ccccc2)C1=O (centres undefined)	0%	13µM*	-10%	2%	-13
O=C(Cc1ccccc1)NS(=O)(=O)c1ccccc1	.	.	.	.	7
CCOC(=O)c1nc(NNC(=O)c2ccc([N+](=O)[O-])cc2)sc1C	19%	3.3µM*	?	?	-97*
CC(=O)N1CCN(c2ccc(NCc3ccccc3)cc2)CC1	-19%	.	44%	-46%	-13
Cn1c(-c2ccccc2)c[n+]2c1-c1ccccc1C2	6%	?	0.59µM*	0%	?
O=C(c1cc(-c2ccc(Cl)cc2)n[nH]1)N1CCN(S(=O)(=O)c2ccc(Br)s2)CC1	.	.	.	4%	?
O=C(Cn1c(=O)oc2cc(S(=O)(=O)N3CCCC3)ccc21)Nc1cccc(C(F)(F)F)c1	-17%[12.9 µM]	12µM*	36%	4%	-21
CC1CC(C)(C)CC2(C1)NC(=O)N(CC(=O)Nc1cc([N+](=O)[O-])ccc1F)C2=O (centres undefined)	.	1%	?	1%	?
CN(C)CC/C=C1/c2ccc(F)cc2Sc2ccc(Cl)cc21	.	.	.	.	-3
CCCCSCCCNC(=O)c1cn(C)c2ccc(S(=O)(=O)N3CCCCC3)cc2c1=O	.	.	.	-1%	-2
COC(=O)[C@@H](NC(=O)N1CCN(c2cccc(C(F)(F)F)c2)CC1)C(C)C	15%	?	?	-20%	-37
O=C(CCCCn1c(=O)c2ccccc2n(Cc2ccc(F)cc2)c1=O)NCc1ccco1	11%	3.3µM*	?	-23%	-39
CCN(Cc1ccccc1)S(=O)(=O)c1ccc(N2CCCCS2(=O)=O)cc1	.	.	.	6%	-37
CCN(C(=O)c1oc2ccc(S(=O)(=O)N3CCCCCC3)cc2c1C)c1ccccc1	.	.	.	7%	-9
CCC(C)(C)NC(=O)CN(Cc1ccccc1Cl)C(=O)CCC(=O)Nc1cc(C)ccn1	-18%	96%	14%	-22%	2
Nc1ccc(-c2cc3ccccc3c(=O)o2)cc1	.	.	.	.	-62*

Screening data from PubChem BioAssay.
